Potency and activation data for 40 compounds are collected here from PubChem BioAssay (Tox21).

Molecules are shown by their SMILES. Inconclusive results are not listed. A call without a number means that no potency is given here. Unmarked numbers belong to inactive results. Active and inactive are the calls of the source. The call rests on the fitted dose curve.
Potency means the concentration at half of the fitted maximal effect.

In this assay the target is D(2) dopamine receptor (Homo sapiens) (UniProt P14416). In words: Dopamine D2 receptor (DRD2) small molecule agonists, cell-based qHTS assay (AID 1963594). Further: nearly all actives have a fitted effect of over 35% in size. To be noted: HEK293-DRD2 cAMP HTRF, agonist mode, 30 min; series mostly up to 92.4 µM. An excerpt: National Center for Advancing Translational Sciences [NCATS]
D(2) dopamine receptor (Homo sapiens), sequence (P14416 whole entry, looked up): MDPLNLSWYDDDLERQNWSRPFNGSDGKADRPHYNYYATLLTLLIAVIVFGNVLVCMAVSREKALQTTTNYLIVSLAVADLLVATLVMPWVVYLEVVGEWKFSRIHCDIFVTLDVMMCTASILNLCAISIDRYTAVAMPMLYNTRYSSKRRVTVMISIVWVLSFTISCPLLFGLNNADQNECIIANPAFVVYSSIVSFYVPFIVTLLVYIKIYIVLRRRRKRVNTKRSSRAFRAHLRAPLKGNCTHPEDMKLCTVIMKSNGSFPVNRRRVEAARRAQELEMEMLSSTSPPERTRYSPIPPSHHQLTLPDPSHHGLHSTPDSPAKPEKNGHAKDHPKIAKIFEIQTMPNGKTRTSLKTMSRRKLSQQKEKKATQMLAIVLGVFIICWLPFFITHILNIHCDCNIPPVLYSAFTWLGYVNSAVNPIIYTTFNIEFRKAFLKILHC
Division of Preclinical Innovation [DPI]
U.S. Environmental Protection Agency [EPA]
National Institutes of Environmental Health Sciences [NIEHS]
National Toxicology Program [NTP]
U.S. Food and Drug Administration [FDA]
DRD2 is the D2 subtype of the dopamine receptor, which is coupled to Gi subtype of G protein-coupled receptor. This G protein-coupled receptor inhibits adenylyl cyclase activity. The DRD2-HEK293 cell line stably expressing D2 dopamine receptor can be used for screening agonists and antagonists of interactions between D2 and its ligands. The Hek293-DRD2 cAMP assay is based on HTRF technology. It measures changes of cAMP accumulation in response to Gi coupled GPCR activation or inhibition.
Tox21 Assay Protocol Summary:
DRD2-Hek293 cells were dispensed at 600 cells/3uL/well in 1536-well white plates using a Multidrop Dispenser. After the assay plates were incubated at a 37 C/5% CO2 incubator for 24 h, 1 uL of Ro20-1724 at final concentration of 0.1 mM was transferred to the assay plate by a Flying Reagent Dispenser. Following Ro20-1724 addition, 23 nL of compound dissolved in DMSO, positive controls or DMSO only was added to the assay plates via Wako pintool station. The assay plates were incubated at room temperature for 10 min. Next, 1 uL of NKH477 at 200nM was added into the plates. After the assay plates were incubated at room temperature for an additional 30 min, 2.5 ul/well of cAMP-d2 and 2.5 ul/well of anti-cAMP-cryptate were added respectively into the assay plates using a Flying Reagent Dispenser. The plates were incubated at room temperature for 1 h. The fluorescence intensity in the plates was measured at 340 nm excitation and 665 & 620 nm emission by an Envision plate reader.
On to `CC[C@H]1C[C@@H]2C[C@H]3c4[nH]c5ccc(OC)cc5c4CCN(C2)[C@@H]13`, for which the Potency result was “inactive”. On the same count and under the same terms, under `Cc1ccc2ccccc2c1C` stands “inactive”; under `CCCCN(CCCC)C(=S)[S-].CCCCN(CCCC)C(=S)[S-].[Zn+2]`, “inactive”. Same read-out and setting: the same measure for `CCOC(=O)OC1=C(c2cc(C)ccc2C)C(=O)NC12CCC(OC)CC2` (stereo not given): “inactive”. Same read-out and setting: the same measure for `O=C(CCl)C(Cl)Cl`: “inactive”; for `NNC(N)=O`: “inactive”. `CC(c1ccccc1)(c1ccc(O)cc1)c1ccc(O)cc1`: the Potency result was “inactive”. Still for that read-out and setting: under `Nc1ccc2c(c1)Cc1ccccc1-2` stands “inactive”; under `CSc1ccc(C(=O)C(C)(C)N2CCOCC2)cc1`, “inactive”. Same read-out and setting: the same measure for `CNC(=O)O/N=C(\C)C(C)S(C)(=O)=O` (stereo not given): “inactive”. The same measure, in the same setting: under `O=CC=O` stands “inactive”. In the case of `C[C@@H]1CC[C@@]2(OC1)O[C@H]1[C@@H](O)[C@H]3[C@@H]4CC[C@H]5C[C@@H](O[C@@H]6O[C@H](CO)[C@H](O[C@@H]7O[C@H](CO)[C@@H](O)[C@H](O[C@@H]8OC[C@@H](O)[C@H](O)[C@H]8O)[C@H]7O[C@@H]7O[C@H](CO)[C@@H](O)[C@H](O[C@@H]8O[C@H](CO)[C@@H](O)[C@H](O)[C@H]8O)[C@H]7O)[C@H](O)[C@H]6O)[C@H](O)C[C@]5(C)[C@H]4CC[C@]3(C)[C@H]1[C@@H]2C`, the Potency was 51.5 µM (active). In the case of `COP(=O)(OC)O/C(=C/Cl)c1cc(Cl)c(Cl)cc1Cl`, the Potency entry is “inactive”. Consider `CCN(CC)C(C)C(=O)c1ccccc1` (stereo not given), for which the Potency result was “inactive”.

Take `CC(C)c1c(CN(C)C(C)Cc2ccccc2)n(C)n(-c2ccccc2)c1=O` (stereo not given): the Potency entry was “inactive”. Take `CCN[C@H](C)Cc1cccc(C(F)(F)F)c1`: the Potency result is “inactive”. Still for that read-out and setting: under `O=S1(=O)OCC2C(CO1)C1(Cl)C(Cl)=C(Cl)C2(Cl)C1(Cl)Cl` (stereo not given) stands “inactive”. Same read-out and setting: the same measure for `Clc1cccc2ccccc12`: “inactive”; for `c1cc[c]([Hg][c]2ccccc2)cc1`: “inactive”. Still for that read-out and setting: under `C#CC(C)(C)O` stands “inactive”; under `CCCC[P+](CC)(CCCC)CCCC` (tested in a mixture with another compound), “inactive”; under `ClC=C(Cl)Cl`, “inactive”. Consider `CC(C)(CCl)C(=O)Cl`, for which the Potency entry is “inactive”.

As for `COc1cc(C=O)cc2c1[C@H](COC(N)=O)[C@]1(OC(C)=O)ON2C[C@H]2[C@@H]1N2C(C)=O`, the Potency entry was “inactive”. For the compound `C[N+](C)(C)CCOC(=O)C(O)(c1ccccc1)c1ccccc1`, the Potency entry is “inactive”.

`C[C@@H](Oc1ccc(Cl)cc1Cl)C(=O)O`: the Potency entry was “inactive”.

On to `CCN1CCCC1CNC(=O)C(O)(c1ccccc1)c1ccccc1` (stereo not given), for which the Potency entry is “inactive”. With `CC1=C(C(=O)O)N2C(=O)[C@@H](N)[C@H]2SC1`, the activation was -15.4% [at 19 µM]. Regarding `O=C(O)C(F)(F)C(F)(F)C(F)(F)C(F)(F)C(F)(F)F`, the Potency result is “inactive”. On to `CC(Cc1ccc(C(C)(C)C)cc1)CN1C[C@@H](C)O[C@@H](C)C1` (stereo not given in full), for which the Potency result is “inactive”. Same read-out and setting: the same measure for `O=C(O)CC(Cl)C(=O)O` (stereo not given): “inactive”; for `Oc1c(Cl)c(Cl)cc(Cl)c1Cl`: “inactive”; for `O=[N+]([O-])c1ccc(CCl)cc1`: “inactive”. Same read-out and setting: under `O=CNC(N1CCN(C(NC=O)C(Cl)(Cl)Cl)CC1)C(Cl)(Cl)Cl` (stereo not given) stands “inactive”; under `CCOP(=O)(OCC)O/C(=C/Cl)c1ccc(Cl)cc1Cl`, “inactive”; under `C=CC(=O)OC`, “inactive”. Still for that read-out and setting: the same measure for `Cc1c([N+](=O)[O-])c(C)c([N+](=O)[O-])c(C(C)(C)C)c1[N+](=O)[O-]`: “inactive”. Take `C1CCNCC1`: the Potency entry is “inactive”. Consider `CC(=O)CN(CC(C)=O)N=O`, for which the Potency entry was “inactive”. `CC1=C2C[C@H]3[C@@H](CC=C4C[C@@H](O)CC[C@@]43C)[C@@H]2CC[C@]12O[C@@H]1C[C@H](C)CN[C@H]1[C@H]2C`: the Potency entry is “inactive”.
